# In paper PMC5540273 (PLoS ONE, 2017):
# Tested on: T1, MEK5
# T1 construct: gene MAP2K5
# Conditions: concentration: 1 μM, replicates: in singlicate; n = 1
# 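Note: KINOMEscan kinase panel screen.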
row,Compound,%Inh
1,CCn1c(-c2cccnc2O)nc2cnccc21 [SB-736715],11%
2,Cl.Oc1ccc(-c2nc(-c3ccccc3)[nH]c2-c2ccncc2)cc1 [SB-428218],17%
3,CC(=O)Nc1nc2cnc(Nc3cc(NC(=O)c4cccc(CCC#N)c4)ccc3C)nc2s1,2%
4,O=S(=O)(c1ccc(-c2ccnc3[nH]ccc23)cc1)N1CCCC1 [GSK846226],14%
5,CN1C(=O)C(Nc2ccc(Cl)c(C(=O)O)c2)=C(c2ccc(Cl)cc2)C1=O [SB-404290],0%
6,Fc1cc(Cl)ccc1Nc1ccnc2cc(I)ccc12 [GW551191],75%
7,O=c1cc(N2CCOCC2)nc2n(Cc3cccc(Cl)c3Cl)ccn12 [GSK2286295],13%
8,Cn1ccc2ncnc(Oc3ccc(NC(=O)Nc4ccccc4)cc3)c21,39%
9,COc1cc(Nc2nccc(N3CCC(NC(=O)Nc4cc(C)ccc4C)C3)n2)cc(OC)c1OC (stereo not drawn) [GSK1379762],99.8%
10,CC(C)(C)c1ccc(C(=O)Nc2cn3cc(Cl)ccc3n2)cc1,38%
11,COc1ccccc1CNC(=O)c1cc(C(=O)c2ccccc2C)c[nH]1 [GSK364507],36%
12,O=C(O)COc1ncnc2cc(-c3ccc4[nH]ncc4c3)sc12,38%
13,CS(=O)(=O)c1ccc(-c2nc3n(c2-c2ccncc2)CCC3)cc1 [SKF-105942],15%
14,Cc1c(Cn2ccn3c(=O)cc(N4CCOCC4)nc23)cccc1C(F)(F)F [GSK2289044],0%
15,O=C(Nc1n[nH]c2cc(-c3cccc(F)c3F)ccc12)C1CC1 [SB-733894],45%
16,Cc1csc(-c2nc(Nc3ccncc3)c3ccccc3n2)n1 [GW869640],47%
17,Cl.NC(=O)c1cccc(Nc2nccc(Nc3ccc(Oc4cccc(Cl)c4)c(Cl)c3)n2)c1 [GW659008],99.7%
18,O=C1NC(=O)C(N2CCc3ccccc32)=C1c1ccccc1Cl [SB-373598],8%

row,Compound,%Inh
1,COC(=O)c1c(-c2ccccc2)c2cc(C(=O)O)ccc2c(=O)n1Cc1ccccc1,4%
2,Cc1cc(-c2ccc3c(c2)CC[C@@H](N[C@@H](C)c2ccccc2)C3)cnc1N.Cl [GW412617],55%
3,Nc1ncnc2[nH]c(-c3ccccc3)nc12 [AH5015],50%
4,O=C(Nc1n[nH]c2nc(-c3nccs3)c(Br)cc12)C1CC1 [SB-742251],74%
5,Cc1ccccc1-n1cnc2c(N)ncnc21 [SKF-97510],0%
6,Clc1cc(Cl)cc(Nc2ccnc(Nc3cc(Cl)cc(Cl)c3)n2)c1 [GSK175726],49%
7,Cn1ccc2ncnc(Oc3ccc(Nc4nc5ccccc5[nH]4)cc3)c21,11%
8,CCCc1ccc(S(=O)(=O)NC2CCN(c3ccnc(Nc4ccc(F)cc4)n3)C2)cc1 (stereo not drawn) [GSK1379715],0%
9,COc1cc2nccc(Nc3ccc(NC(=O)c4ccc(C)cc4)c(O)c3)c2cc1OC.Cl [GW440132],99.9%
10,CCn1c(-c2ccccn2)nc2cnccc21 [SB-736398],12%
11,Cl.O=C(Nc1cccc(-c2nn3ncccc3c2-c2ccnc(Nc3cccnc3)n2)c1)c1c(F)cccc1F [GSK312879],88%
12,Cc1ccc(NC(=O)Nc2cccc(Cl)c2)cc1-c1ccc(C(=O)Nc2ccncc2)cc1 [GSK1398468],11%
13,O=C(Nc1ccc2c(c1)OCO2)NC1CCN(c2ccnc(Nc3ccc(F)cc3)n2)C1 (stereo not drawn) [GSK1379724],17%
14,COc1ccc(Nc2nccc(NCCNC(=O)Nc3ccccc3F)n2)cc1 [GSK1379901],56%
15,COc1ccc(Nc2nccc(-c3cccc(NC(=O)c4cc5cc(F)ccc5[nH]4)c3)n2)cc1 [GSK1229782],96.1%
16,Cc1cc(N2Cc3ccccc3C2)nc(Nc2ccc(S(=O)(=O)N3CCOCC3)cc2)n1.Cl [GSK1669917],9%
17,COc1ccc(CNC(=O)NC2CCN(c3ccnc(Nc4cc(OC)c(OC)c(OC)c4)n3)C2)cc1 (stereo not drawn) [GSK1379748],98.4%
18,Cc1ccc(-c2cc(-c3c[nH]nc3-c3ccccn3)ccn2)cc1 [GW684088],17%

# Tested on: T2, MEK6
# T2 construct: gene MAP2K6
# Conditions: concentration: 1 μM, replicates: in singlicate; n = 1
row,Compound,%Inh
1,CCn1c(-c2cccnc2O)nc2cnccc21 [SB-736715],0%
2,Cl.Oc1ccc(-c2nc(-c3ccccc3)[nH]c2-c2ccncc2)cc1 [SB-428218],1%
3,CC(=O)Nc1nc2cnc(Nc3cc(NC(=O)c4cccc(CCC#N)c4)ccc3C)nc2s1,12%
4,O=S(=O)(c1ccc(-c2ccnc3[nH]ccc23)cc1)N1CCCC1 [GSK846226],21%
5,CN1C(=O)C(Nc2ccc(Cl)c(C(=O)O)c2)=C(c2ccc(Cl)cc2)C1=O [SB-404290],0%
6,Fc1cc(Cl)ccc1Nc1ccnc2cc(I)ccc12 [GW551191],0%
7,O=c1cc(N2CCOCC2)nc2n(Cc3cccc(Cl)c3Cl)ccn12 [GSK2286295],0%
8,Cn1ccc2ncnc(Oc3ccc(NC(=O)Nc4ccccc4)cc3)c21,0%
9,COc1cc(Nc2nccc(N3CCC(NC(=O)Nc4cc(C)ccc4C)C3)n2)cc(OC)c1OC (stereo not drawn) [GSK1379762],0%
10,CC(C)(C)c1ccc(C(=O)Nc2cn3cc(Cl)ccc3n2)cc1,0%
11,COc1ccccc1CNC(=O)c1cc(C(=O)c2ccccc2C)c[nH]1 [GSK364507],0%
12,O=C(O)COc1ncnc2cc(-c3ccc4[nH]ncc4c3)sc12,0%
13,CS(=O)(=O)c1ccc(-c2nc3n(c2-c2ccncc2)CCC3)cc1 [SKF-105942],0%
14,Cc1c(Cn2ccn3c(=O)cc(N4CCOCC4)nc23)cccc1C(F)(F)F [GSK2289044],0%
15,O=C(Nc1n[nH]c2cc(-c3cccc(F)c3F)ccc12)C1CC1 [SB-733894],20%
16,Cc1csc(-c2nc(Nc3ccncc3)c3ccccc3n2)n1 [GW869640],0%
17,Cl.NC(=O)c1cccc(Nc2nccc(Nc3ccc(Oc4cccc(Cl)c4)c(Cl)c3)n2)c1 [GW659008],0%
18,O=C1NC(=O)C(N2CCc3ccccc32)=C1c1ccccc1Cl [SB-373598],0%

row,Compound,%Inh
1,COC(=O)c1c(-c2ccccc2)c2cc(C(=O)O)ccc2c(=O)n1Cc1ccccc1,0%
2,Cc1cc(-c2ccc3c(c2)CC[C@@H](N[C@@H](C)c2ccccc2)C3)cnc1N.Cl [GW412617],0%
3,Nc1ncnc2[nH]c(-c3ccccc3)nc12 [AH5015],0%
4,O=C(Nc1n[nH]c2nc(-c3nccs3)c(Br)cc12)C1CC1 [SB-742251],0%
5,Cc1ccccc1-n1cnc2c(N)ncnc21 [SKF-97510],20%
6,Clc1cc(Cl)cc(Nc2ccnc(Nc3cc(Cl)cc(Cl)c3)n2)c1 [GSK175726],3%
7,Cn1ccc2ncnc(Oc3ccc(Nc4nc5ccccc5[nH]4)cc3)c21,0%
8,CCCc1ccc(S(=O)(=O)NC2CCN(c3ccnc(Nc4ccc(F)cc4)n3)C2)cc1 (stereo not drawn) [GSK1379715],100%
9,COc1cc2nccc(Nc3ccc(NC(=O)c4ccc(C)cc4)c(O)c3)c2cc1OC.Cl [GW440132],0%
10,CCn1c(-c2ccccn2)nc2cnccc21 [SB-736398],100%
11,Cl.O=C(Nc1cccc(-c2nn3ncccc3c2-c2ccnc(Nc3cccnc3)n2)c1)c1c(F)cccc1F [GSK312879],0%
12,Cc1ccc(NC(=O)Nc2cccc(Cl)c2)cc1-c1ccc(C(=O)Nc2ccncc2)cc1 [GSK1398468],0%
13,O=C(Nc1ccc2c(c1)OCO2)NC1CCN(c2ccnc(Nc3ccc(F)cc3)n2)C1 (stereo not drawn) [GSK1379724],0%
14,COc1ccc(Nc2nccc(NCCNC(=O)Nc3ccccc3F)n2)cc1 [GSK1379901],0%
15,COc1ccc(Nc2nccc(-c3cccc(NC(=O)c4cc5cc(F)ccc5[nH]4)c3)n2)cc1 [GSK1229782],3%
16,Cc1cc(N2Cc3ccccc3C2)nc(Nc2ccc(S(=O)(=O)N3CCOCC3)cc2)n1.Cl [GSK1669917],0%
17,COc1ccc(CNC(=O)NC2CCN(c3ccnc(Nc4cc(OC)c(OC)c(OC)c4)n3)C2)cc1 (stereo not drawn) [GSK1379748],0%
18,Cc1ccc(-c2cc(-c3c[nH]nc3-c3ccccn3)ccn2)cc1 [GW684088],19%
